Composite z-score and composite Z-score data for 29 compounds are collected here from PubChem BioAssay.

The source made the active and inactive calls.

The target of the first assay is Albumin (Bos taurus) (UniProt P02769). As to the kind of experiment: compounds binding labelled BSA control protein – biochemical, small-molecule microarray, Alexa647 label, 635/667 nm fluorescence, artefact control for SMM control protein annotation, profiling panel (AID 1118).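 Also: score merges 667 nm emission intensity and signal-to-noise per printed compound spot.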 Particulars: BSA-A647 binding, fluorescence 635 nm, higher = more signal.
Chain of Albumin (Bos taurus) (P02769 whole entry, looked up): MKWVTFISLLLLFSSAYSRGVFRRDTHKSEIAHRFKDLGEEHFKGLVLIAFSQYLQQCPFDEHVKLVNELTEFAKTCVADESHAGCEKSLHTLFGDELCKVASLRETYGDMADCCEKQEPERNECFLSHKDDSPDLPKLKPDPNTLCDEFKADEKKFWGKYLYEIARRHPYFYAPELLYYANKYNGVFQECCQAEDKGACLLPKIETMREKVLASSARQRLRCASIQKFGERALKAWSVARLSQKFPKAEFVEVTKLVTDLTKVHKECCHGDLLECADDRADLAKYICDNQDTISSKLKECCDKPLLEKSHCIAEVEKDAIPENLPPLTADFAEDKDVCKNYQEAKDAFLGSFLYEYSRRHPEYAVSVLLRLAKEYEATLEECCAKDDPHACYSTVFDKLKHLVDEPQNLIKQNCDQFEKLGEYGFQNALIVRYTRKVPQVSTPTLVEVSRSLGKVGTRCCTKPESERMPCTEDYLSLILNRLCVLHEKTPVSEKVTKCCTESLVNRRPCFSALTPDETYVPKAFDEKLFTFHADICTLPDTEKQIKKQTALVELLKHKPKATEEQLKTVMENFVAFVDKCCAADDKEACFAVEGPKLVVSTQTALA
Regarding `CCN1C(=O)[C@H]2[C@H]3[C@H](O)[C@H](O)CC(=NO[C@@H]4O[C@H](CO)[C@@H](O)[C@H](O)[C@H]4O)[C@@H]3CC[C@H]2C1=O`, the composite z-score was -0.647.

In turn, `COCC1=C2[C@@H](CCc3ccccc3)OB(O)C[C@@H]2n2c(=O)n(-c3ccccc3)c(=O)n2C1` returned a composite z-score of 0.352.

`CN1C(=O)C2C=CC(C(O)c3ccc(Br)cc3)N(N(c3ccccc3)c3ccccc3)C2C1=O` (centres undefined) showed a composite z-score of 0.296.

As to `CC(CCN1CCCCc2nc(C)c(C)cc21)=NOC(C)CN1CCCCc2nc(C)c(C)cc21` (centres undefined), the composite z-score came out at 0.845.

Test system in the next assay: not listed separately
As to the kind of experiment: probe aXIP binding to arrayed compounds – biochemical, NeuroSMM set, 635/667 nm fluorescence, primary screen (AID 1119).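 Also: probe is the protein aXip251-270 applied at 1 µg/mL to compound-printed slides; binding of probe to printed compounds measured as 667 nm fluorescence plus signal to noise.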 Particulars: small-molecule microarray, higher = more signal, called active from +8 up or from −8 down.
As for `CO[C@@H]1COC(=O)[C@@H]2CCCN2C(=O)[C@@H](C)COC(=O)[C@H](COCc2ccccc2)NC(=O)CC=C[C@H]1C`, the composite Z-score was -0.413 (inactive).

For the compound `C#CCCCON=C1C[C@@H](O)[C@@H](O)[C@@H]2[C@@H]3C(=O)N([C@@H](C)c4ccccc4)C(=O)[C@@H]3CC[C@H]12`, the composite Z-score was -0.26 (inactive).

For `COCCCNC(=O)[C@@]1(C)c2ccccc2C(=O)N(Cc2ccc(OC(F)(F)F)cc2)[C@H]1c1ccc(CO)cc1`, the composite Z-score was -0.17 (inactive).

Take `C=COC[C@H]1CN2[C@@H](CC[C@@H](C)[C@@H]2c2ccc(Br)cc2)C(=O)O1`: the composite Z-score is -0.0224 (inactive).

Take `CC(CCN1CCCCc2nc(C)c(C)cc21)=NOC(C)CN1CCCc2nc(C)c(C)cc21` (centres undefined): the composite Z-score is 1.69 (inactive).

For `CC(C)=NOCc1ccc(-c2cc(-c3ccccc3)no2)cc1`, the composite Z-score is -0.0363 (inactive).

On to `CCc1cc2c(nc1CC)CCN(CCC(C)=NOC[C@@H](O)[C@H]1O[C@@H]3OC(C)(C)O[C@@H]3[C@H]1O)C2`, for which the composite Z-score is 0.386 (inactive).

For `COc1cccc([C@H]2Oc3ccc(OC)cc3C(=NO[C@H](C)c3cn([C@@H]4COC[C@H]4O)nn3)[C@@H]2O)c1`, the composite Z-score was -0.0239 (inactive).

Consider `O=C(NN=C1C[C@@H](O)[C@@H](O)[C@@H]2[C@@H]3C(=O)N(c4ccc(F)cc4F)C(=O)[C@@H]3CC[C@@H]12)OCc1ccccc1`, for which the composite Z-score was -0.662 (inactive).

For `CCOC(=O)[C@H](Cc1ccccc1)NC(=O)CCC1CC(OC(=O)NCc2ccc3c(c2)OCO3)CC2(CCCC(COC(=O)NCc3cccc(C(F)(F)F)c3)O2)O1` (some centres undefined), the composite Z-score was -0.944 (inactive).

For the compound `C[C@@H](c1ccccc1)N1C(=O)[C@H]2[C@H]3[C@H](O)C=CC(=O)[C@@H]3CC[C@H]2C1=O`, the composite Z-score is -0.325 (inactive).

In the case of `Cc1cc2c(c(=O)o1)[C@H](O)[C@H]1O[C@H]1C2=O`, the composite Z-score was -0.18 (inactive).

Turning to `COc1ccc(COC(=O)NN=C2C[C@@H](O)[C@@H](O)[C@@H]3[C@@H]4C(=O)N(c5ccc(F)cc5F)C(=O)[C@@H]4CC[C@@H]23)cc1`, the composite Z-score was -0.0662 (inactive).

For `CO[C@@H]1COC(=O)CCC[C@@H](C)[C@H](OC)COC(=O)CCC[C@H]1C`, the composite Z-score was 0.231 (inactive).

In the case of `O=C1C[C@@H](O)[C@@H](O)[C@@H]2[C@@H]3C(=O)N(Cc4ccc5c(c4)OCO5)C(=O)[C@@H]3CC[C@@H]12`, the composite Z-score is 0.856 (inactive).

Turning to `CC=CC1=C(CO)[C@H](O)[C@H]2O[C@H]2[C@H]1O`, the composite Z-score was 0.0448 (inactive).

On to `CC(C)[C@H](NC(=O)OC(C)(C)C)[C@@H](O)CC(=O)OC(C)(C)C`, for which the composite Z-score is 0.0831 (inactive).

`CO[C@H]1COC(=O)[C@@H]2CCCN2C(=O)CC=C[C@@H](C)[C@H](OC)COC(=O)CC=C[C@@H]1C`: the composite Z-score was 1.31 (inactive).

As for `COC(=O)[C@H](C)NC(=O)CCC1CC(OC(=O)NCCc2ccc(F)cc2)CC2(CCCC(COC(=O)NCCc3ccc(Cl)cc3)O2)O1` (some centres undefined), the composite Z-score was 0.65 (inactive).

As for `CC(C)=CCCC(C)=CCON=C1[C@H]2CCn3c(=O)n(C)c(=O)n3[C@H]2[C@H](O)[C@@H]2O[C@H]12`, the composite Z-score is -0.0793 (inactive).

With `O=C(NN=C1C[C@@H](O)[C@@H](O)[C@@H]2[C@@H]3C(=O)N(c4cccc(Oc5ccccc5)c4)C(=O)[C@@H]3CC[C@@H]12)OCc1ccccc1`, the composite Z-score was 0.187 (inactive).

Turning to `CC(=O)OC[C@H]1O[C@H](C#CCCCc2ccccc2)C=C[C@@H]1OC(C)=O`, the composite Z-score is 0.0117 (inactive).

As for `CC(CCN1CCc2nc(-c3ccccc3)c(-c3ccccc3)cc2C1)=NO[C@H](C)c1cn([C@@H]2COC[C@H]2O)nn1`, the composite Z-score is -0.0135 (inactive).

Turning to `O[C@@H](Cc1ccccc1)[C@H]1C2C=CCCC(c3ccccc3)=C2CN1Cc1cccc(Cl)c1` (some centres undefined), the composite Z-score is 0.257 (inactive).

`COc1ccc([Si](C)(C)[C@H]2[C@H](CCO)O[C@@]3(C(=O)N(Cc4cccc(NC(=O)[C@H](C)O)c4)c4ccccc43)[C@@H]2C)cc1`: the composite Z-score is 1.49 (inactive).
